Laboratory results taken from PubChem BioAssay (EPA / NIEHS).
Values joined by “and” are separate entries in the source; they are usually repeats but may differ in a detail not shown here. Identical values can stand only once. Inconclusive results are not listed. Some compounds were tested as several samples or in several runs, with calls that do not always agree. Active and inactive are the calls of the source. How the source made its calls, unless noted: active means hit-call score of the fitted dose curve at least 0.9, where 1 is the maximum; inconclusive means response in the unintended direction; inactive means score below 0.9.

What follows are molecules tested against human Peroxisome Proliferator-activated Receptor delta (PPARd), PPARD (gene 5467) (UniProt Q03181) (assay: ATG_PPARd_TRANS: Attagene TRANS-FACTORIAL HepG2 Assay for human Peroxisome Proliferator-activated Receptor delta (PPARd) (AID 2283002)). Settings: not given.
How it was run: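 Cell-based TRANS reporter: HepG2, transient MRTU transfection, 24 h exposure. Readout = reporter mRNA (RT-PCR/CE, 6-FAM). Gain-of-signal fit vs DMSO control.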

human Peroxisome Proliferator-activated Receptor delta (PPARd), PPARD (gene 5467), sequence (Q03181 whole entry, looked up): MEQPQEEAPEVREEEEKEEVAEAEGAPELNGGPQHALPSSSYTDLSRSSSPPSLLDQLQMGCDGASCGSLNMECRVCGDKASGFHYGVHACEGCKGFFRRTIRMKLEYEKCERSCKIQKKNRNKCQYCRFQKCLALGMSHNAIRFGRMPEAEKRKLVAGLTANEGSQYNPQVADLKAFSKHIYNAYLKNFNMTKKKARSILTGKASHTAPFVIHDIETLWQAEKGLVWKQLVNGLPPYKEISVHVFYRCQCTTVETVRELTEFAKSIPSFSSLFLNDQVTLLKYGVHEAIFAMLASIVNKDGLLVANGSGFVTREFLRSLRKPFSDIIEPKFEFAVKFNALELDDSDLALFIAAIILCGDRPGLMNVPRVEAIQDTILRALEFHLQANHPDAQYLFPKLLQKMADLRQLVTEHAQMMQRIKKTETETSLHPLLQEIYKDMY

SMILES	outcome	AC50
Cc1cccc2c1ccc1ccccc12	inactive	–
O=C(OC(=O)C(F)(F)C(F)(F)F)C(F)(F)C(F)(F)F	inactive	–
Cc1ccc2ccc3ccc(C)cc3c2c1	inactive	–
CCCCCCC(C)(C)C(=O)O	inactive	–
CCCCCCCCCCCC[N+](C)(C)CCCCCCCCCCCC	inactive	–
O=S(=O)(c1ccc(OCc2ccccc2)cc1)c1ccccc1O	inactive	–
CC1COCc2cc3c(cc21)C(C)(C)C(C)C3(C)C (centres undefined)	inactive	–
CCOC(C)=O	inactive	–
O=C(F)C(F)(F)C(F)(F)C(F)(F)C(F)F	inactive	–
O=c1cc(-c2ccccc2)oc2ccc3ccccc3c12	inactive	–
Cc1ccccc1C(OCCN(C)C)c1ccccc1 (centres undefined)	inactive	–
O=C(O)C(F)(F)OC(F)(F)C(F)(F)OC(F)(F)C(F)(F)OC(F)(F)C(F)(F)C(F)(F)C(F)(F)F	inactive	–
COC(=O)C(F)(F)C(F)(F)C(F)(F)C(F)(F)C(F)(F)F	inactive	–
CC1=NN(c2ccccc2)C(=O)C1	inactive	–
O=C(O)CCC(F)(F)C(F)(F)C(F)(F)C(F)(F)C(F)(F)F	inactive	–
Oc1cc2ccccc2cc1O	inactive	–
NC(=NCCCCCCN=C(N)/N=C(\N)Nc1ccc(Cl)cc1)/N=C(\N)Nc1ccc(Cl)cc1	inactive	24.5 µM (active)

SMILES	outcome	AC50
C=C(c1ccc(C(=O)O)cc1)c1cc2c(cc1C)C(C)(C)CCC2(C)C	inactive	–
O=C1c2ccccc2C(=O)c2c(O)c(O)cc(O)c21	inactive	–
CCOC=C(C(=O)OCC)C(=O)OCC	inactive	–
OCC1CCC(CO)CC1 (centres undefined)	inactive	–
FC(F)(F)C1(F)C(F)(F)C(F)(F)C(F)(F)C(F)(C(F)(F)F)C1(F)F (centres undefined)	inactive	–
CCc1cccc(CC)c1N(COC)C(=O)CS(=O)(=O)O	inactive	–
c1cc2cccc3c4cccc5cccc(c(c1)c23)c54	inactive	–
c1cnc2c(c1)ccc1cccnc12	inactive	–
O=C(c1cc(O)c(O)c(O)c1)c1ccc(O)c(O)c1O	inactive	–
FC(F)(F)N1C(F)(F)C(F)(F)OC(F)(F)C1(F)F	inactive	–
CCCCCCOC(=O)c1ccc(O)cc1	inactive	–
NNc1nc(-c2ccc([N+](=O)[O-])cc2)cs1	inactive	–
C[N+](C)(CCCNS(=O)(=O)CCC(F)(F)C(F)(F)C(F)(F)C(F)(F)C(F)(F)C(F)(F)F)CC(=O)[O-]	inactive	–
O=P(O)(O)CCC(F)(F)C(F)(F)C(F)(F)C(F)(F)C(F)(F)C(F)(F)C(F)(F)C(F)(F)F	inactive	–
O=C(NCc1ncc(C(F)(F)F)cc1Cl)c1c(Cl)cccc1Cl	inactive	–
CCCCN(C)C	inactive	–

What follows are molecules tested on Intercellular Adhesion Molecule 1 (ICAM1), ICAM1 (gene 3383) (assay: BSK_3C_ICAM1: BioMAP Diversity Plus: 3C Assay for Intercellular Adhesion Molecule 1 (ICAM1) Biomarker Activity (AID 2283003; active means hit-call score of the fitted dose curve at least 0.9, where 1 is the maximum; inactive means score below 0.9)). Settings: primary human endothelial cells (HUVEC); actives raise or lower the signal.
How it was run: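 HUVEC primary cells stimulated under 3C conditions; ICAM1 measured by ELISA 24 h after compound dosing. Curves fitted bidirectionally against the DMSO baseline. Overt cytotoxicity checked by SRB staining of parallel cultures.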

SMILES	outcome	AC50
Cc1cccc2c1ccc1ccccc12	inactive	–
CCCCCCCCCCCCCCCCCC[N+](C)(C)Cc1ccccc1	–	2.56 µM (active)
COc1cc(OC)nc(NC(=O)NS(=O)(=O)Nc2ccccc2C(=O)N(C)C)n1	inactive	–
O=C(NO)c1ccccc1	inactive	–
O=C(O)C(F)(F)OC(F)(F)C(F)(F)OC(F)(F)C(F)(F)OC(F)(F)C(F)(F)C(F)(F)C(F)(F)F	–	45.4 µM (active) and 53.1 µM (active)
CC1=NN(c2ccccc2)C(=O)C1	inactive	–
O=C(O)CCC(F)(F)C(F)(F)C(F)(F)C(F)(F)C(F)(F)F	inactive	–
Oc1cc2ccccc2cc1O	inactive	–
NC(=NCCCCCCN=C(N)/N=C(\N)Nc1ccc(Cl)cc1)/N=C(\N)Nc1ccc(Cl)cc1	–	10.5 µM (active)
CCC(C)c1ccccc1O (centres undefined)	inactive	–
O=P(O)(O)CCC(F)(F)C(F)(F)C(F)(F)C(F)(F)C(F)(F)C(F)(F)C(F)(F)C(F)(F)F	inactive	–
O=C(NCc1ncc(C(F)(F)F)cc1Cl)c1c(Cl)cccc1Cl	inactive	–

These molecules were tested against human Retinoic Acid Receptor beta (RARb), RARB (gene 5915) (UniProt P10826) (assay: ATG_RARb_TRANS: Attagene TRANS-FACTORIAL HepG2 Assay for human Retinoic Acid Receptor beta (AID 2283004)). Settings: not given.
How it was run: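 HepG2 cells were transiently transfected with GAL4-UAS reporter units that report activity of exogenous chimeric NR-Gal4 proteins, then exposed to compound for 24 h. Reporter mRNA was quantified by RT-PCR with capillary electrophoresis fluorescence, as gain of signal over DMSO.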

human Retinoic Acid Receptor beta (RARb), RARB (gene 5915), sequence (P10826 whole entry, looked up, the tested form may be a part): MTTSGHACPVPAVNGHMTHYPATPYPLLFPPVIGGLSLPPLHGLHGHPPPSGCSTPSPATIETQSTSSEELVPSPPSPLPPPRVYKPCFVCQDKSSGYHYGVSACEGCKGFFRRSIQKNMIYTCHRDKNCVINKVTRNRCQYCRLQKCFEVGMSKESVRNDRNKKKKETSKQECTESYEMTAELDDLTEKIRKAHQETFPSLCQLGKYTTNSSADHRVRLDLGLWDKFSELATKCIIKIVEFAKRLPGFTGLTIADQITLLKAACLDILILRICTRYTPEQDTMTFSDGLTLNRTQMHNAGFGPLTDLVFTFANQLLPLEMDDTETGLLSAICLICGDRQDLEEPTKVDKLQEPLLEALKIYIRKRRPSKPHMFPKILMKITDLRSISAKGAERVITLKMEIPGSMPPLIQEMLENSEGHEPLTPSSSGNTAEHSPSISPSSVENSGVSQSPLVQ

SMILES	outcome
Cc1cccc2c1ccc1ccccc12	inactive
CCCCCCCCCCCCCCCCCC[N+](C)(C)Cc1ccccc1	inactive
Cc1ccc2ccc3ccc(C)cc3c2c1	inactive
CC1COCc2cc3c(cc21)C(C)(C)C(C)C3(C)C (centres undefined)	inactive
CCOC(C)=O	inactive
O=C(F)C(F)(F)C(F)(F)C(F)(F)C(F)F	inactive
O=C(O)C(F)(F)OC(F)(F)C(F)(F)OC(F)(F)C(F)(F)OC(F)(F)C(F)(F)C(F)(F)C(F)(F)F	inactive
COC(=O)C(F)(F)C(F)(F)C(F)(F)C(F)(F)C(F)(F)F	inactive
Oc1cc2ccccc2cc1O	inactive
O=C1c2ccccc2C(=O)c2c(O)c(O)cc(O)c21	inactive
c1cc2cccc3c4cccc5cccc(c(c1)c23)c54	inactive
c1cnc2c(c1)ccc1cccnc12	inactive
O=C(c1cc(O)c(O)c(O)c1)c1ccc(O)c(O)c1O	inactive
FC(F)(F)N1C(F)(F)C(F)(F)OC(F)(F)C1(F)F	inactive
C[N+](C)(CCCNS(=O)(=O)CCC(F)(F)C(F)(F)C(F)(F)C(F)(F)C(F)(F)C(F)(F)F)CC(=O)[O-]	inactive
O=P(O)(O)CCC(F)(F)C(F)(F)C(F)(F)C(F)(F)C(F)(F)C(F)(F)C(F)(F)C(F)(F)F	inactive
O=C(NCc1ncc(C(F)(F)F)cc1Cl)c1c(Cl)cccc1Cl	inactive
CCCCN(C)C	inactive
